# Test results reported in PubChem BioAssay (NCI).
# Compounds without any hit were thinned out: in the full panel of roughly 79,000, 15% have a hit. Unmarked numbers belong to inactive results. Active and inactive are the calls of the source. Rule as the data show it: active = growth inhibition above about 70%; inactive = the rest.
# Tests used:
# [1] = NCI Yeast Anticancer Drug Screen. Data for the rad52 strain (AID 147);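 also: 0% = growth of vehicle-treated control cultures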; settings: S. cerevisiae rad52 mutant growth inhibition, active compounds read high
# Outline: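 Growth of repair-deficient yeast cells was compared between compound-treated and vehicle-treated cultures to give percent inhibition.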
# [2] = NCI Yeast Anticancer Drug Screen. Data for the wt1 strain (AID 149);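 also: 0% = growth of vehicle-treated wt1 cultures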; settings: S. cerevisiae wt1 strain (SPY 50644) growth inhibition, active compounds read high
# Outline: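 The wt1 strain was treated with compounds, and growth was compared with vehicle-treated cultures to give inhibition.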
# [3] = NCI Yeast Anticancer Drug Screen. Data for the mgt1 strain (AID 153); settings: S. cerevisiae mgt1 mutant growth inhibition, active compounds read high
# Outline: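 Compounds were applied to mgt1 mutant yeast, and growth was then compared against vehicle-treated control cultures to give percent inhibition.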
# [4] = NCI Yeast Anticancer Drug Screen. Data for the rad50 strain (AID 155);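 also: 0% = growth of vehicle-only cultures of the same strain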; settings: S. cerevisiae rad50 strain growth inhibition, active compounds read high
# Outline: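 Cells are treated with compound, grown, and their growth is then scored against vehicle-only cultures of the same repair-deficient yeast strain.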
# [5] = NCI Yeast Anticancer Drug Screen. Data for the mec2-1 strain (AID 157); settings: S. cerevisiae mec2-1 strain, active compounds read high
# Outline: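 Compounds were applied to mec2-1 yeast cells. Their growth was then compared with that of vehicle-treated cultures to give growth inhibition.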
# [6] = NCI Yeast Anticancer Drug Screen. Data for the rad14 strain (AID 159);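 also: 0% = growth of vehicle-treated control cultures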; settings: S. cerevisiae rad14 strain growth inhibition, active compounds read high
# Outline: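 Readout: yeast growth inhibition, referenced to vehicle-only cultures. Strain bears a defined alteration in DNA damage repair.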
# [7] = NCI Yeast Anticancer Drug Screen. Data for the sgs1 mgt1 strain (AID 161);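 also: 0% = growth of cultures given vehicle only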; settings: S. cerevisiae sgs1 mgt1 strain, active compounds read high
# Outline: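 This yeast growth screen uses a strain with defined DNA-repair lesions; compound-treated growth is compared with vehicle-treated growth.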
# [8] = NCI Yeast Anticancer Drug Screen. Data for the CLN2oe strain (AID 163);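 also: 0% = growth of vehicle-only control cultures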; settings: S. cerevisiae CLN2oe strain, active compounds read high
# Outline: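 Cells of an engineered yeast line with disturbed cell-cycle regulation are treated with compound. Inhibition of growth is then calculated relative to the vehicle-treated reference.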
# [9] = NCI Yeast Anticancer Drug Screen. Data for the cln2 rad14 strain (AID 165);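 also: 0% = growth equal to vehicle treated cultures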; settings: S. cerevisiae cln2 rad14 strain, active compounds read high
# Outline: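 Strain: cln2 rad14 yeast, altered in cell cycle control and DNA damage repair. Read-out: growth inhibition vs vehicle.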
# [10] = NCI Yeast Anticancer Drug Screen. Data for the bub3 strain (AID 167); settings: S. cerevisiae bub3 mutant strain, active compounds read high
# Outline: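 Part of a panel of yeast mutants defective in DNA damage repair or cell cycle regulation. Each strain is grown with compound, and inhibition is calculated relative to solvent-treated cultures.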
# [11] = NCI Yeast Anticancer Drug Screen. Data for the wt2 strain (AID 169);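 also: 0% = growth of vehicle-treated yeast cultures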; settings: S. cerevisiae wt2 strain growth inhibition, active compounds read high
# Outline: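 Growth of compound-treated yeast is measured and expressed as inhibition relative to vehicle-only controls.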
# [12] = NCI Yeast Anticancer Drug Screen. Data for the mlh1 strain (AID 171);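 also: 0% = growth of vehicle-treated control cultures of the same strain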; settings: S. cerevisiae mlh1 strain growth inhibition, active compounds read high
# Outline: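 Test agents were incubated with yeast bearing a defined DNA damage repair or cell cycle control alteration; values are growth inhibition normalised to vehicle-treated cultures.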
# [13] = NCI Yeast Anticancer Drug Screen. Data for the sgs1 strain (AID 173);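 also: 0% = growth of vehicle-only control cultures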; settings: S. cerevisiae sgs1 mutant, active compounds read high
# Outline: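 Strain with an altered DNA repair or cell cycle pathway exposed to compound. Growth then measured. Value = inhibition versus vehicle control.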
# [14] = NCI Yeast Anticancer Drug Screen. Data for the mlh1 rad18 strain (AID 175); settings: S. cerevisiae mlh1 rad18 strain growth inhibition, active compounds read high
# Outline: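 A repair-deficient yeast strain is exposed to test compound, and growth is scored relative to vehicle-treated controls.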
# [15] = NCI Yeast Anticancer Drug Screen. Data for the rad18 strain (AID 177); settings: S. cerevisiae rad18 mutant growth inhibition, active compounds read high
# Outline: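 DNA-repair-defective yeast; compound treatment; growth inhibition scored against vehicle.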
# [16] = at 5.0 µM (retest, dose inferred, filed as 0.5)
# [17] = at 50.0 µM (retest, dose inferred, filed as 5.0)
compound,measurement,setting,value
c1ccc2c(c1)c1ncccc1c1nccnc21,growth inhibition,[1]; at 1.2 µM,2%
same,growth inhibition,[1]; at 3.7 µM,8%
same,growth inhibition,[1]; at 11.0 µM,26%
same,growth inhibition,[1]; at 33.0 µM,48%
same,growth inhibition,[1]; at 100.0 µM,72% (active)
same,growth inhibition,[2]; at 1.2 µM,-2%
same,growth inhibition,[2]; at 3.7 µM,4%
same,growth inhibition,[2]; at 11.0 µM,11%
same,growth inhibition,[2]; at 33.0 µM,12%
same,growth inhibition,[2]; at 100.0 µM,19%
same,growth inhibition,[3]; at 1.2 µM,-2%
same,growth inhibition,[3]; at 3.7 µM,0%
same,growth inhibition,[3]; at 11.0 µM,-2%
same,growth inhibition,[3]; at 33.0 µM,-2%
same,growth inhibition,[3]; at 100.0 µM,-2%
same,growth inhibition,[4]; at 1.2 µM,-4%
same,growth inhibition,[4]; at 3.7 µM,9%
same,growth inhibition,[4]; [16],-46%
same,growth inhibition,[4]; at 11.0 µM,34%
same,growth inhibition,[4]; at 33.0 µM,55%
same,growth inhibition,[4]; [17],53%
same,growth inhibition,[4]; at 50.0 µM,76.8% (active)
same,growth inhibition,[4]; at 100.0 µM,71% (active)
same,growth inhibition,[5]; at 1.2 µM,1%
same,growth inhibition,[5]; at 3.7 µM,0%
same,growth inhibition,[5]; [16],-47%
same,growth inhibition,[5]; at 11.0 µM,0%
same,growth inhibition,[5]; at 33.0 µM,2%
same,growth inhibition,[5]; [17],-53%
same,growth inhibition,[5]; at 50.0 µM,14.7%
same,growth inhibition,[5]; at 100.0 µM,4%
same,growth inhibition,[6]; at 1.2 µM,3%
same,growth inhibition,[6]; at 3.7 µM,3%
same,growth inhibition,[6]; at 11.0 µM,23%
same,growth inhibition,[6]; at 33.0 µM,16%
same,growth inhibition,[6]; at 100.0 µM,11%
same,growth inhibition,[7]; [16],-60%
same,growth inhibition,[7]; [17],-53%
same,growth inhibition,[7]; at 50.0 µM,0%
same,growth inhibition,[8]; at 1.2 µM,0%
same,growth inhibition,[8]; at 3.7 µM,-5%
same,growth inhibition,[8]; at 11.0 µM,-10%
same,growth inhibition,[8]; at 33.0 µM,-8%
same,growth inhibition,[8]; at 100.0 µM,-7%
same,growth inhibition,[9]; [16],-60%
same,growth inhibition,[9]; [17],-59%
same,growth inhibition,[9]; at 50.0 µM,-40.5%
same,growth inhibition,[10]; at 1.2 µM,4%
same,growth inhibition,[10]; at 3.7 µM,-2%
same,growth inhibition,[10]; [16],-58%
same,growth inhibition,[10]; at 11.0 µM,-1%
same,growth inhibition,[10]; at 33.0 µM,-5%
same,growth inhibition,[10]; [17],-60%
same,growth inhibition,[10]; at 50.0 µM,-0.35%
same,growth inhibition,[10]; at 100.0 µM,-7%
same,growth inhibition,[11]; at 1.2 µM,9%
same,growth inhibition,[11]; at 3.7 µM,14%
same,growth inhibition,[11]; at 11.0 µM,16%
same,growth inhibition,[11]; at 33.0 µM,19%
same,growth inhibition,[11]; at 100.0 µM,22%
same,growth inhibition,[12]; at 1.2 µM,-10%
same,growth inhibition,[12]; at 3.7 µM,-4%
same,growth inhibition,[12]; at 11.0 µM,-2%
same,growth inhibition,[12]; at 33.0 µM,2%
same,growth inhibition,[12]; at 100.0 µM,17%
same,growth inhibition,[13]; at 1.2 µM,-12%
same,growth inhibition,[13]; at 3.7 µM,-14%
same,growth inhibition,[13]; at 11.0 µM,-2%
same,growth inhibition,[13]; at 33.0 µM,3%
same,growth inhibition,[13]; at 100.0 µM,21%
same,growth inhibition,[14]; [16],-97%
same,growth inhibition,[14]; [17],-73%
same,growth inhibition,[14]; at 50.0 µM,33.9%
same,growth inhibition,[15]; at 1.2 µM,-10%
same,growth inhibition,[15]; at 3.7 µM,-1%
same,growth inhibition,[15]; at 11.0 µM,-2%
same,growth inhibition,[15]; at 33.0 µM,-1%
same,growth inhibition,[15]; at 100.0 µM,13%
CC[C@@]1(O)C(=O)OCc2c1cc1n(c2=O)Cc2cc3c(CN(C)C)c(O)ccc3nc2-1,growth inhibition,[1]; at 1.2 µM,5%
same,growth inhibition,[1]; at 3.7 µM,13%
same,growth inhibition,[1]; at 11.0 µM,41%
same,growth inhibition,[1]; at 33.0 µM,68%
same,growth inhibition,[1]; at 100.0 µM,87% (active)
same,growth inhibition,[2]; at 1.2 µM,-1%
same,growth inhibition,[2]; at 3.7 µM,-1%
same,growth inhibition,[2]; at 11.0 µM,-2%
same,growth inhibition,[2]; at 33.0 µM,-2%
same,growth inhibition,[2]; at 100.0 µM,-6%
same,growth inhibition,[3]; at 1.2 µM,11%
same,growth inhibition,[3]; at 3.7 µM,2%
same,growth inhibition,[3]; at 11.0 µM,3%
same,growth inhibition,[3]; at 33.0 µM,11%
same,growth inhibition,[3]; at 100.0 µM,18%
same,growth inhibition,[4]; at 1.2 µM,6%
same,growth inhibition,[4]; at 3.7 µM,18%
same,growth inhibition,[4]; [16],21%
same,growth inhibition,[4]; at 11.0 µM,40%
same,growth inhibition,[4]; at 33.0 µM,79% (active)
same,growth inhibition,[4]; [17],85% (active)
same,growth inhibition,[4]; at 50.0 µM,80.7% (active)
same,growth inhibition,[4]; at 100.0 µM,92% (active)
same,growth inhibition,[5]; at 1.2 µM,-2%
same,growth inhibition,[5]; at 3.7 µM,-2%
same,growth inhibition,[5]; [16],-3%
same,growth inhibition,[5]; at 11.0 µM,-1%
same,growth inhibition,[5]; at 33.0 µM,2%
same,growth inhibition,[5]; [17],-1%
same,growth inhibition,[5]; at 50.0 µM,12.4%
same,growth inhibition,[5]; at 100.0 µM,10%
same,growth inhibition,[6]; at 1.2 µM,-1%
same,growth inhibition,[6]; at 3.7 µM,-4%
same,growth inhibition,[6]; at 11.0 µM,-2%
same,growth inhibition,[6]; at 33.0 µM,-6%
same,growth inhibition,[6]; at 100.0 µM,-4%
same,growth inhibition,[7]; [16],-3%
same,growth inhibition,[7]; [17],-3%
same,growth inhibition,[7]; at 50.0 µM,4.5%
same,growth inhibition,[8]; at 1.2 µM,-2%
same,growth inhibition,[8]; at 3.7 µM,-4%
same,growth inhibition,[8]; at 11.0 µM,-6%
same,growth inhibition,[8]; at 33.0 µM,-13%
same,growth inhibition,[8]; at 100.0 µM,-1%
same,growth inhibition,[9]; [16],-3%
same,growth inhibition,[9]; [17],-12%
same,growth inhibition,[9]; at 50.0 µM,-5.5%
same,growth inhibition,[10]; at 1.2 µM,0%
same,growth inhibition,[10]; at 3.7 µM,-1%
same,growth inhibition,[10]; [16],-3%
same,growth inhibition,[10]; at 11.0 µM,-3%
same,growth inhibition,[10]; at 33.0 µM,-14%
same,growth inhibition,[10]; [17],-10%
same,growth inhibition,[10]; at 50.0 µM,-14.6%
same,growth inhibition,[10]; at 100.0 µM,-11%
same,growth inhibition,[12]; at 1.2 µM,0%
same,growth inhibition,[12]; at 3.7 µM,-4%
same,growth inhibition,[12]; at 11.0 µM,-3%
same,growth inhibition,[12]; at 33.0 µM,0%
same,growth inhibition,[12]; at 100.0 µM,0%
same,growth inhibition,[13]; at 1.2 µM,-3%
same,growth inhibition,[13]; at 3.7 µM,0%
same,growth inhibition,[13]; at 11.0 µM,0%
same,growth inhibition,[13]; at 33.0 µM,6%
same,growth inhibition,[13]; at 100.0 µM,5%
same,growth inhibition,[14]; [16],0%
same,growth inhibition,[14]; [17],3%
same,growth inhibition,[14]; at 50.0 µM,12.2%
same,growth inhibition,[15]; at 1.2 µM,28%
same,growth inhibition,[15]; at 3.7 µM,23%
same,growth inhibition,[15]; at 11.0 µM,28%
same,growth inhibition,[15]; at 33.0 µM,16%
same,growth inhibition,[15]; at 100.0 µM,9%
